TbREL1 inh – TbREL1 inhibition, primary screen; TbREL1 RNA ligation, FRET fluorescence; inhibition, % at 9.66 µM; hit rate 0.49% among 89,000; AID 1117264;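 active = inhibition above the mean inhibition across all screened compounds plus 3 SD, cut at about 11% in these data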;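 also: 0% = plate median of test wells and 100% = NSC42067 control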
Target sequence (P86926 whole entry, looked up): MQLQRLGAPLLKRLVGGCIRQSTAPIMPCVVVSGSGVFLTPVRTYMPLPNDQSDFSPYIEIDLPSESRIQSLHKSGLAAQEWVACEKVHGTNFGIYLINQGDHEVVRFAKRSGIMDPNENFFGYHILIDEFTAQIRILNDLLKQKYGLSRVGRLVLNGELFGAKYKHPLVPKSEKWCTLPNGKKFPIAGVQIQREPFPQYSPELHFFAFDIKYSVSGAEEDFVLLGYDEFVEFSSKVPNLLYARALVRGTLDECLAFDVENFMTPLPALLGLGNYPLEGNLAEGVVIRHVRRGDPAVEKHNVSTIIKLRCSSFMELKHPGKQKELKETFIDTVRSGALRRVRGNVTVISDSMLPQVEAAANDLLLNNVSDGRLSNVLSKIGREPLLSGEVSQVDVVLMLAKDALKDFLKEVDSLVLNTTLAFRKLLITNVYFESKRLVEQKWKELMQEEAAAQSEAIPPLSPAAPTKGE
TbREL1 conf – TbREL1 inhibition, confirmation. shares compounds with TbREL1 inh. TbREL1 RNA ligation, FRET fluorescence. inhibition, % at 9.66 µM. hit rate 37% among 390;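 active = mean inhibition across replicates above a set limit taken from the earlier primary screen, cut at about 11% in these data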;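 also: 0% = REL1 with substrate and DMSO and 100% = REL1 plus control inhibitor NSC42067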
* marks the source's active call; other numbers are inactive results. This is one part of a sample in which hits are shown more often than they occur.

What do the screens show for `C=CCCC(=O)N[C@H]1CC[C@@]23CCCN2C(=O)CCC[C@H]3[C@H]1CCC`?
TbREL1 inh: 1

How did O=C1CCC[C@H]2C[C@H](NCc3ccco3)CC[C@]23CCCN13 do in these assays?
TbREL1 inh: -1

What do the screens show for `CCN(CC)CCCNC(=O)CC1Oc2ccccc2NC1=O` (centres undefined)?
TbREL1 inh: 0

How did O=C(NNc1cc(Cl)ccc1Cl)C1CCC1 do in these assays?
TbREL1 inh: 91*; TbREL1 conf: 1

Results for C=CCNCCOCCOc1ccc(Cl)cc1C(C)(C)C ?
TbREL1 inh: 16*; TbREL1 conf: 19*

What do the screens show for `COc1ccc(-n2c(SCC(=O)Nc3cc(C)c(NC(=O)c4ccccc4)cc3OC)nnc2-c2ccco2)cc1`?
TbREL1 inh: -2

How did CCN1C(=O)N[C@@H](c2cccc(C(F)(F)F)c2)C(C(=O)OC)=C1C do in these assays?
TbREL1 inh: 1

Results for O=C(N/N=C/c1ccc(OC(=O)c2ccccc2Cl)cc1)c1cc(O)cc(O)c1 ?
TbREL1 inh: 12*; TbREL1 conf: 19*

How did O=C(Nc1nc2ccccc2s1)c1ccc(Cl)s1 do in these assays?
TbREL1 inh: 4

How did O=C(O)c1ccnc(C(=O)O)c1 do in these assays?
TbREL1 inh: 13*; TbREL1 conf: 16*

Results for Cc1cc(SCC(=O)N/N=C/c2ccc(O)c(O)c2O)c(C)cc1Br ?
TbREL1 inh: -2

Results for O=S(=O)(c1cc(C(F)(F)F)ccc1Cl)N1CCN(c2ncnc3ccccc23)CC1 ?
TbREL1 inh: -2

Results for C[C@@H]1CCN(C2CC2)S(=O)(=O)c2ccc(N3CC[C@H](O)C3)cc2O1 ?
TbREL1 inh: -5

Results for O=C(NCCc1ccccc1)O[C@H]1CC[C@@]23CCCN2C(=O)CCC[C@H]3C1 ?
TbREL1 inh: -5

What do the screens show for `CSCCC(NC(=O)COc1ccccc1)C(=O)OCC(=O)c1ccccc1` (centres undefined)?
TbREL1 inh: -3

How did O=C(CSc1nnc(COc2ccccc2)n1-c1ccc(Cl)cc1)Nc1ccccc1-c1ccccc1 do in these assays?
TbREL1 inh: 1

What do the screens show for `COc1ccc(-c2cc(-c3ccccc3)nc(SCC(=O)Nc3nccs3)c2C#N)cc1`?
TbREL1 inh: -1

How did COc1ccc(OC)c(NC(=O)O[C@@H]2CC[C@@]34CCCN3C(=O)CCC[C@H]4C2)c1 do in these assays?
TbREL1 inh: -1

What do the screens show for `COCO[C@@H]1CC(CO)=C[C@H]2OCO[C@H]21`?
TbREL1 inh: 5

How did O=C(N/N=C/c1cccc(OC(=O)c2cccc(Br)c2)c1)c1cccnc1 do in these assays?
TbREL1 inh: 1

How did COC(=O)C1=C(C)N(Cc2ccccc2C(F)(F)F)C(=NCc2ccc3c(c2)OCO3)NC1c1cccc(F)c1 (centres undefined) do in these assays?
TbREL1 inh: 13*; TbREL1 conf: 18*

What do the screens show for `CC(C)N(C(=O)CSc1ncnc2sc(-c3ccccc3)cc12)C(C)C`?
TbREL1 inh: -3

Results for C[C@@H]1CN=C2N(CCNC(=O)CCC3CCCCC3)[C@H](Cc3ccc(O)cc3)CN21 ?
TbREL1 inh: 5

How did CCN(C(=O)COC(=O)c1cc(OC)c(OC)cc1[N+](=O)[O-])C1CCS(=O)(=O)C1 (centres undefined) do in these assays?
TbREL1 inh: 0

Results for Cc1n[nH]c(C)c1NC(=O)CN1CCN(S(=O)(=O)c2ccc(C(F)(F)F)cc2)CC1 ?
TbREL1 inh: 11*; TbREL1 conf: 4

How did C/C(=N/NC(=O)CSc1nnc(SCc2ccc(C)cc2)s1)c1cccc(O)c1 do in these assays?
TbREL1 inh: 4

How did Cc1[nH]cnc1/C=N\NC(=O)c1cccc(S(=O)(=O)N(C)C)c1 do in these assays?
TbREL1 inh: 9

What do the screens show for `O=C(c1cc(F)cc(F)c1)N1CCCC(c2nc(-c3cccs3)no2)C1` (centres undefined)?
TbREL1 inh: -4

What do the screens show for `Cc1ccc2nsnc2c1NC(=O)Cc1ccc(Cl)cc1`?
TbREL1 inh: -1

Results for CCn1c2ccccc2c2cc(C=NNC(=O)c3ccoc3C)ccc21 ?
TbREL1 inh: 4

How did Cc1ccc(OCCN2C(=O)C(=O)c3cc(C)ccc32)cc1 do in these assays?
TbREL1 inh: 12*; TbREL1 conf: 5

What do the screens show for `Cc1onc(-c2ccccc2)c1C(=O)NC(C)C`?
TbREL1 inh: -1

How did O=C(N1CCCC1)n1ncc(-c2ccc(-c3ccccc3)cc2)n1 do in these assays?
TbREL1 inh: 0

Results for CC(=O)O[C@H]1[C@H](OC(C)=O)C[C@]2(OC(C)=O)C[C@H]1OC2=O ?
TbREL1 inh: 7

What do the screens show for `NS(=O)(=O)c1ccc(NC(=O)CCC(=O)N2CCOCC2)cc1`?
TbREL1 inh: 15*; TbREL1 conf: 2

Results for O=C(O)C1CC=CCC1C(=O)Nc1cc(Cl)ccc1Cl (centres undefined) ?
TbREL1 inh: 1

How did CSc1nc(-c2ccccc2)nn1S(=O)(=O)c1ccc(Cl)cc1 do in these assays?
TbREL1 inh: 11*; TbREL1 conf: 3

Results for CCC(=O)Nc1cc(C)c(NC(=O)C23CC4CC(CC(C4)C2)C3)cn1 ?
TbREL1 inh: -3

What do the screens show for `CC1(C)CC(NC(=O)c2cccc(S(=O)(=O)N(Cc3ccccc3)c3ccccc3)c2)CC(C)(C)N1`?
TbREL1 inh: 13*; TbREL1 conf: 6

What do the screens show for `CC1(C)C=C2C(N(Cc3ccc4c(c3)OCO4)C(=N)N2C(=O)OCc2ccccc2)n2c(=O)n(-c3ccccc3)c(=O)n21` (centres undefined)?
TbREL1 inh: 3

What do the screens show for `CCCC(=O)Nc1nnc(SCC)s1`?
TbREL1 inh: 3

Results for O=C1COc2ccc(C(=O)COC(=O)/C=C/c3ccc(Br)o3)cc2N1 ?
TbREL1 inh: 18*; TbREL1 conf: 10

What do the screens show for `COc1cccc(NC(=O)CSCC(=O)Nc2ccccc2)c1`?
TbREL1 inh: -1

How did CCOC(=O)c1cc2c(C)n(-c3ccc(N(C)C)cc3)c(C)c2cc(C(=O)OCC)c1=O do in these assays?
TbREL1 inh: -1

Results for COC(=O)c1cc(-c2ccc(C)cc2)c(=O)n2c1CCC2 ?
TbREL1 inh: 9

Results for FC(F)(F)Oc1ccc(Cn2ccc3ccc(-c4ccc5ccn(Cc6ccc(OC(F)(F)F)cc6)c5c4)cc32)cc1 ?
TbREL1 inh: -1

What do the screens show for `C#CCOCCOCCOCCNc1nc(N2CCN(C(=O)[C@H](CCC(=O)O)n3cc(C(N)Cc4ccc(O)cc4)nn3)CC2)nc(N2CCN(C(=O)[C@H](CCC(=O)O)n3cc(C(N)Cc4ccc(O)cc4)nn3)CC2)n1` (some centres undefined)?
TbREL1 inh: 3

Results for O=[N+]([O-])c1ccc2[nH]nc(-c3ccccc3)c2c1 ?
TbREL1 inh: 4

Results for O=C(CN1C(=O)C2(OCCCO2)c2ccccc21)NCc1ccc2ccccc2c1 ?
TbREL1 inh: -3

Results for CC1(C(=O)NCc2ccc(F)c(F)c2)Cc2c(-c3cccc(C(N)=O)c3)ccnc2O1 (centres undefined) ?
TbREL1 inh: -6

How did COC(=O)C1=C(C)N(Cc2ccc(F)cc2)C(=S)NC1c1ccccc1 (centres undefined) do in these assays?
TbREL1 inh: -8

What do the screens show for `COc1cc(NC(=O)c2cc(C)on2)cc(C(=O)Nc2cccc(C(F)(F)F)c2)c1`?
TbREL1 inh: 7

How did Cc1cc(O)cc(=O)n1-c1cc(F)c(F)c(F)c1 do in these assays?
TbREL1 inh: 2

What do the screens show for `COCC(=O)N1CCC(C(=O)NCC2COc3ccccc3O2)CC1` (centres undefined)?
TbREL1 inh: 0

Results for CCCC[C@H](C(=O)N(C)c1cccc(OC)c1)[C@@H](O)c1ccc2ccccc2c1 ?
TbREL1 inh: 0

What do the screens show for `O=C(c1ccc(F)cc1Cl)N(Cc1ccccn1)CC1CCCO1` (centres undefined)?
TbREL1 inh: 0

How did COc1ccc(Cn2ccc3ccc(-c4ccc5ccn(C(=O)C6CC6)c5c4)cc32)cc1 do in these assays?
TbREL1 inh: -3

Assay outcomes deposited in PubChem BioAssay by The Scripps Research Institute Molecular Screening Center.
